Compound activity as filed in PubChem BioAssay.
Sampled rows, rich in hits. Any-hit rate of the full collection: about 6.9%.
Cy5 interf NS3h = Cy5 fluorescence interference, HCV helicase counter-screen; Cy5-dT15 DNA with NS3h; actives lie on both sides; signal over control mean, under 1 quenches; fluorescence interference ratio at 100 µM; 16,000 compounds, 6% hits; AID 720488;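 active = compound fluorescence over control fluorescence at most 0.8, a quencher, or at least a set upper limit, an enhancer; inactive = ratio between 0.8 and the set upper limit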
NS3h inh CB = blocks HCV NS3 helicase binding to DNA. NS3h Cy5-dT15 DNA binding, fluorescence polarization. AID 687043. inhibition, % at 100 µM. 16,000 compounds, 1.6% hits;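 active = inhibition above the average over every tested compound plus 3 SD, cut at about 40% in these data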
NS3h confirm = confirmation of hepatitis C virus NS3 helicase inhibitors. inhibition, % at 100 µM. shares compounds with NS3h inh CB. NS3h binding to Cy5-dT15 DNA, fluorescence polarization. 240 compounds, 20% hits;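 active = percent inhibition of 50% or more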
SSB-DNA FP CB = E. coli SSB-DNA binding inhibition, NS3h counter-screen. inhibition, % at 100 µM. E. coli SSB binding Cy5-dT15, fluorescence polarization. AID 720486. shares compounds with NS3h inh CB. 240 compounds, 40% hits;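 active = inhibition of at least 50%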;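 also: displacers lower Cy5 polarization so higher inhibition means more SSB displaced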
Target sequence (P0AGE0 whole entry, looked up): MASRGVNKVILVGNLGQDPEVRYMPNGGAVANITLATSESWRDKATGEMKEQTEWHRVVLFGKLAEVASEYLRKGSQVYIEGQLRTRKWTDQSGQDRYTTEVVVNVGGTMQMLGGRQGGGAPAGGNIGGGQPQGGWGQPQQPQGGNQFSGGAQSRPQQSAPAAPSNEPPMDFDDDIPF
Cy5 SSB fluor CB = counter-screen for HCV NS3 helicase inhibitors: fluorescence interference; 240 compounds, 8% hits; shares compounds with NS3h inh CB; fluorescence interference ratio at 100 µM; Cy5-dT15/E. coli SSB fluorescence interference; actives lie on both sides;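 active = fluorescence interference ratio at or above 1.2, signal boosting, or at or below 0.8, signal quenching; inactive = ratio between 0.8 and 1.2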;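 also: ratio of compound well signal to mean negative control signal so 1 means no effect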
Cy5 fluor confirm = Cy5 fluorescence interference, confirmation counter-screen | shares compounds with NS3h inh CB | Cy5-dT15 DNA/NS3h fluorescence interference counterscreen | fluorescence interference ratio at 100 µM, hits read low | 240 compounds, 44% hits | AID 720489;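 active = fluorescence interference ratio at or below 0.8 quencher or at or above a set limitenhancer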;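 also: ratio of compound fluorescence to mean of negative controls so 1 means no interference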
Numbers without * were called inactive; . = no result shown.

SMILES | Cy5 interf NS3h | NS3h inh CB | NS3h confirm | SSB-DNA FP CB | Cy5 SSB fluor CB | Cy5 fluor confirm
COc1ccccc1N1CCN(C(=O)CN(c2ccc(Br)cc2)S(=O)(=O)c2ccccc2)CC1 | 1 | 11 | . | . | . | .
CC1=C/C(=N/N=C2\NC(=O)C(CC(=O)Nc3ccc(C(=O)O)cc3)S2)CC(C)(C)C1 (stereo not drawn) | 1.1 | 89* | 62* | 95* | 0.89 | 0.75*
Cc1ccc(-n2c(-c3ccccc3F)nc3c(cnn3-c3ccccc3)c2=O)cc1 | 1.2 | 41* | 3 | 7 | 1.1 | 0.77*
C=CCOc1ccc(C=C2C(=O)NC(=S)NC2=O)cc1OC | 1 | 82* | 51* | 92* | 0.93 | 0.77*
Cc1c(Cl)c([N+](=O)[O-])nn1CC(=O)N1CCCC1 | 1 | -3 | . | . | . | .
Cc1ccc(NS(=O)(=O)c2cccs2)cc1C | 1 | 7 | . | . | . | .
COc1cc(/C=C2\C(=O)NN(c3ccccc3)C2=O)ccc1OCC(=O)O | 1.1 | 11 | . | . | . | .
Cc1nc(C=C2C(=O)C=Cc3ccccc32)c(O)o1 | 1.1 | -2 | . | . | . | .
CC(/C=C1\SC(=S)N(C(C(=O)O)c2ccccc2)C1=O)=C\c1ccccc1 (stereo not drawn) | 0.94 | 24 | 4 | 5 | 0.97 | 0.69*
COc1ccc(NS(=O)(=O)c2ccc(NC(=S)NC(=O)c3sc4cc(F)ccc4c3Cl)cc2)nn1 | 0.98 | 63* | 14 | 8 | 1 | 0.76*
CCOC(=O)c1c(NC(=S)Nc2ccc(OC)cc2)sc2c1CCCCC2 | 1.1 | 6 | . | . | . | .
CC(=O)Nc1cccc(NS(=O)(=O)c2ccc([N+](=O)[O-])cc2)c1 | 0.99 | 1 | . | . | . | .
O=C(O/N=C(\c1ccncc1)c1ccc([N+](=O)[O-])cc1)c1ccccc1F | 0.99 | 12 | . | . | . | .
Cc1[nH]c2ccccc2c1/C=N\Nc1ccc([N+](=O)[O-])cc1 | 0.97 | 31 | . | . | . | .
COc1ccc(Cl)cc1C(=O)Nc1cc(C)on1 | 1 | 5 | . | . | . | .
CCOc1ccc(NC(=O)c2cccc(Oc3ccccc3)c2)c([N+](=O)[O-])c1 | 1.1 | 7 | . | . | . | .
O=C(NCc1ccccc1)c1nn2c(c1Cl)NC(c1ccc(Cl)cc1)CC2C(F)(F)F (stereo not drawn) | 1 | 16 | . | . | . | .
CC(C)N(Cc1ccccc1)C(=O)CCCOc1ccc(Cl)cc1Cl | 1 | 9 | . | . | . | .
COc1ccc(CN2CCN(Cc3ccc(OC)c(OC)c3OC)CC2)c(OC)c1 | 1.1 | -1 | . | . | . | .
COc1cccc(C2NC(=S)NC(C)=C2C(=O)Nc2ccccc2Cl)c1OC (stereo not drawn) | 0.97 | -9 | . | . | . | .
COC(=O)c1ccc(/C=C2\SC(=Nc3ccc(Br)cc3)NC2=O)cc1 | 0.99 | 9 | . | . | . | .
CCOc1cc(/C=C2/SC(=S)NC2=O)cc(Br)c1OCc1ccc(F)cc1 | 1 | 83* | 8 | 24 | 0.94 | 0.98
Cc1ccccc1NC(=O)/C(C#N)=C\c1ccc(C)c([N+](=O)[O-])c1 | 0.95 | 16 | . | . | . | .
Cc1cc(/C=C2\C(=O)NC(=S)N(c3ccc(Br)cc3)C2=O)c(C)n1C | 1.2 | 33 | . | . | . | .
O=C(CSc1ccccn1)c1ccc(-c2ccccc2)cc1 | 1.1 | -4 | . | . | . | .
SMILES | Cy5 interf NS3h | NS3h inh CB | NS3h confirm | SSB-DNA FP CB | Cy5 SSB fluor CB | Cy5 fluor confirm
N#C/C(=C\c1ccc(-c2ccccc2Cl)o1)C(=O)Nc1cccc2ncccc12 | 0.95 | 2 | . | . | . | .
CC(=O)CC(=O)Nc1ccc(Cl)c(Cl)c1 | 1 | 3 | . | . | . | .
O=C(O)c1cn(-c2ccccc2)nc1-c1ccc(-c2ccccc2)cc1 | 1 | 6 | . | . | . | .
O=C1NC(=S)S/C1=C\c1ccc(-c2ccccc2C(=O)O)o1 | 0.87 | 62* | 53* | 110* | 0.79* | 0.91
O=C(Nc1ccc(F)c([N+](=O)[O-])c1)c1ccc2ccccc2c1 | 0.73* | 39 | 40 | 50* | 0.7* | 0.78*
O=C(CC1S/C(=N/N=C\c2cccs2)NC1=O)Nc1ccc(Cl)cc1Cl (stereo not drawn) | 1.1 | 4 | . | . | . | .
O=C1NC(=O)N(c2ccc(Cl)cc2)C(=O)/C1=C/c1ccc(I)o1 | 1.3* | 56* | 26 | 78* | 1.1 | 0.82
Cc1cccc(N2C(=O)NC(=O)/C(=C/c3cc(Cl)c(O)c(Cl)c3)C2=O)c1 | 1 | 16 | . | . | . | .
Cc1ccc(C(=O)N/C(=C/c2cccnc2)c2nc3ccccc3[nH]2)cc1 | 0.8* | -8 | . | . | . | .
O=C(CC1SC(=O)NC1=O)Nc1ccc(C(=O)O)cc1 (stereo not drawn) | 1.1 | 18 | . | . | . | .
COc1cc(/C=C2\C(=O)NC(=O)N(c3cc(C)cc(C)c3)C2=O)cc([N+](=O)[O-])c1O | 1.1 | 60* | 16 | 51* | 0.85 | 0.74*
COc1ccc(N(CC(=O)NCC(C)C)S(=O)(=O)c2ccc(C)cc2)cc1 | 1 | 4 | . | . | . | .
CCCCn1c(CN2C(=O)c3ccccc3C2=O)nc2ccccc2c1=O | 1 | -2 | . | . | . | .
COc1cc(C=C2C(=O)NC(=O)NC2=O)cc([N+](=O)[O-])c1O | 0.89 | 48* | 34 | 60* | 0.89 | 0.95
Cn1c(/C=C/c2ccco2)nc2ccccc21 | 0.97 | 4 | . | . | . | .
